What all share (assay): growth inhibition (% activity, log2 RLU normalised to DMSO / staurosporine); higher = more growth inhibition
Conditions in all cases: 33 µM

For one assay, the system named is DIPGX29 (H3.3 K27M diffuse intrinsic pontine glioma line). An outline of the steps: (§1)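 Cells (pHGG lines and H9-derived neural stem cells) were plated on Geltrex-coated 384-well plates and exposed to approved drugs at a single final concentration of about 33 μM, in triplicate, for 7 days at 37 °C, 5% CO2. Log2-transformed CellTiter-Glo luminescence was normalised per plate to % activity between solvent and positive control wells, and the growth-inhibition value is the median over replicates.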

The test system of a further assay is DIPGX37 (H3.3 K27M diffuse intrinsic pontine glioma line). An outline of the steps:
as §1

The next assay has as its system DIPGX7 (H3.3 K27M diffuse intrinsic pontine glioma line). The method, boiled down: as §1
The subject of a further assay is DIPGX9 (diffuse intrinsic pontine glioma line). The method, boiled down: as §1
A further assay has as its system HGGX39 (paediatric high-grade glioma line). The method, boiled down: as §1
A further assay deals with HGGX6 (H3.3 G34R paediatric high-grade glioma line). The method, boiled down:
as §1

A further assay relates to HNSC. An outline of the steps: as §1
Another assay has as its system SUDIPGIV (diffuse intrinsic pontine glioma line)
An outline of the steps:
as §1

For another assay, the system named is SUDIPGVI (diffuse intrinsic pontine glioma line)
The method, boiled down: as §1

The subject of a further assay is SUDIPGXIII (diffuse intrinsic pontine glioma line)
The method, boiled down:
as §1

Here are results for eleven compounds from the supplement of paper PMC8253809.

For `Nc1nc(F)nc2c1ncn2[C@@H]1O[C@H](COP(=O)(O)O)[C@@H](O)[C@@H]1O`, the growth inhibition in the assay on DIPGX29 is 16.9%; in the assay on DIPGX37, 1.7%; with DIPGX7 it was 11.8%; with DIPGX9 it was 31.4%; in the assay with HGGX39 it was 8.94%; in the assay on HGGX6, -0.81%. Also, the growth inhibition in the assay with HNSC was 23.2%; with SUDIPGIV, 9.24%; with SUDIPGVI, -2.06%; in the assay on SUDIPGXIII, 1.2%.
Take `CCC(C)n1ncn(-c2ccc(N3CCN(c4ccc(OCC5COC(Cn6cncn6)(c6ccc(Cl)cc6Cl)O5)cc4)CC3)cc2)c1=O` (stereo not drawn): the growth inhibition in the assay with DIPGX29 is -0.782%; with DIPGX37, 1.27%; in the assay with DIPGX7 it was 1.59%; with DIPGX9, 1.24%; in the assay on HGGX39, 4.33%; in the assay on HGGX6 it was 1.37%. Also, the growth inhibition is 7.95% with HNSC, 1.44% in the assay with SUDIPGIV and 1.98% in the assay with SUDIPGVI.
On to `O[C@@H]1CO[C@H]2[C@@H]1OC[C@@H]2O`, for which the growth inhibition in the assay on DIPGX29 was -2.46%; in the assay on DIPGX37, 0.0638%; in the assay on DIPGX7, -2.43%; in the assay with DIPGX9, -0.699%; in the assay with HGGX39, 0.692%; in the assay with HGGX6, 0.785%. For the same compound, the growth inhibition in the assay with HNSC was -3.92%; in the assay with SUDIPGIV it was -2.68%; in the assay with SUDIPGVI, -0.216%.
Take `Oc1ccc(OC2CCCCO2)cc1` (stereo not drawn): the growth inhibition is -0.0269% with DIPGX29; 0.922% in the assay with DIPGX37; 1.6% in the assay on DIPGX7; 1.43% with DIPGX9; 2.89% in the assay on HGGX39; 2.46% in the assay with HGGX6. Further, the growth inhibition in the assay on HNSC is -1.26%; in the assay on SUDIPGIV, 0.845%; with SUDIPGVI, 0.118%; in the assay with SUDIPGXIII, 0.895%.
On to `Cc1c(O)c(=O)ccn1C`, for which the growth inhibition is -0.259% with DIPGX29; -0.497% with DIPGX37; -0.173% in the assay with DIPGX7; 1.03% in the assay with DIPGX9; 0.26% in the assay with HGGX39; 1.77% in the assay with HGGX6. In addition, the growth inhibition in the assay with HNSC was -3.85%; with SUDIPGIV, -2.04%; in the assay with SUDIPGVI it was 0.573%.
As to `CC(C)(C)C(=O)C(Oc1ccc(Cl)cc1)n1ccnc1` (stereo not drawn), the growth inhibition in the assay on DIPGX29 was 0.826%; with DIPGX37, 1.56%; with DIPGX7, 3.93%; in the assay on DIPGX9 it was 1.25%; in the assay with HGGX39, 5.9%; in the assay on HGGX6, 4.74%. In addition, the growth inhibition with HNSC was determined as 5.37%; with SUDIPGIV it was 7.06%; with SUDIPGVI, 2.6%.
For the compound `OCCOCCN1CCN(C2=Nc3ccccc3Sc3ccccc32)CC1`, the growth inhibition in the assay on DIPGX29 turned out to be 0.62%; with DIPGX37, 0.529%; in the assay with DIPGX7, 4.12%; in the assay with DIPGX9 it was 1.36%; with HGGX39, 2.86%; in the assay with HGGX6, 2.19%. Also, the growth inhibition is 0.74% with HNSC, -0.167% in the assay with SUDIPGIV, -0.798% in the assay with SUDIPGVI and 1.66% in the assay on SUDIPGXIII.
With `Cc1ncc([N+](=O)[O-])n1CC(C)O` (stereo not drawn), the growth inhibition with DIPGX29 was -2.47%; with DIPGX37, -0.804%; with DIPGX7 it was -1.3%; with DIPGX9, 0.505%; in the assay with HGGX39 it was -1.86%; in the assay on HGGX6, 0.138%. Besides, the growth inhibition with HNSC is -4.53%; with SUDIPGIV, -1.52%; in the assay with SUDIPGVI, -0.382%.
For the compound `CC[C@H]1OC(=O)[C@H](C)[C@@H](O[C@H]2C[C@@](C)(OC)[C@@H](O)[C@H](C)O2)[C@H](C)[C@@H](O[C@@H]2O[C@H](C)C[C@H](N(C)C)[C@H]2O)[C@](C)(O)C[C@@H](C)/C(=N\OCOCCOC)[C@H](C)[C@@H](O)[C@]1(C)O`, the growth inhibition in the assay on DIPGX29 is -1.55%; in the assay with DIPGX37 it was -0.523%; in the assay on DIPGX7 it was -0.0281%; in the assay on DIPGX9 it was 1.56%; with HGGX39 it was 1.63%; in the assay with HGGX6, 0.659%. Moreover, the growth inhibition in the assay with HNSC is -0.847%; in the assay with SUDIPGIV it was 0.447%; with SUDIPGVI, -0.66%.
Regarding `CC(C)NCC(O)COc1cccc2ccccc12` (stereo not drawn), the growth inhibition with DIPGX29 was -0.19%; in the assay with DIPGX37, -0.496%; in the assay on DIPGX7 it was -0.508%; in the assay with DIPGX9, 1.12%; in the assay with HGGX39 it was 0.98%; in the assay on HGGX6, 0.0936%. The growth inhibition was -3.29% in the assay with HNSC, -1.1% in the assay on SUDIPGIV and 0.673% with SUDIPGVI.
On to `OCCN1C[C@H](O)[C@@H](O)[C@H](O)[C@H]1CO`, for which the growth inhibition in the assay on DIPGX29 was 2.17%; with DIPGX37, 1.74%; with DIPGX7 it was 3.33%; in the assay on DIPGX9, 2.76%; with HGGX39, 4.58%; in the assay with HGGX6 it was 1.44%. The growth inhibition came out at 6.31% with HNSC, 2.25% in the assay on SUDIPGIV, 4.59% in the assay with SUDIPGVI and 1.39% in the assay on SUDIPGXIII.
